# Source: PubChem
# TCR act = Activators of T cell receptors: qHTS campaign; primary human leukocytes, anti-CD3, IL-2 HTRF, 48 h; Potency, µM (titrated, usually from 9.22 µM), most hits filed as activators; 330,000 tested, under 10 active; AID 504894, 2011
#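 Compounds are tested in HTS on primary human leukocytes co-incubated with a-CD3 beads for 48 hr. IL-2 output is measured by time-resolved FRET.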
# ClpP mod = qHTS Assay for Activators of ClpP | purified B. subtilis ClpP, FRET peptide cleavage, 20 min | Potency, µM (top dose mostly 57.5 µM) | 1.9% of 340,000 active; active = well fitted falling curve with a large enough effect; inconclusive = small, poorly fitted or top-dose-only effect; inactive = no such curve, though single readings can be large or run the other way; also: the source files actives as falling curves though it sought activators and does not explain the sign; nearly all actives have a fitted effect of over 65% in size
# Target sequence (P80244 whole entry, looked up): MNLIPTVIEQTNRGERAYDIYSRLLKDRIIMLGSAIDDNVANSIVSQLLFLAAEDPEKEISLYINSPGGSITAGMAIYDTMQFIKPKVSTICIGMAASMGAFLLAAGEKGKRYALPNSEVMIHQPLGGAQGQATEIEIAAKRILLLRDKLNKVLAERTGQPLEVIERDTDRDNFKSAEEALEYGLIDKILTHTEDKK
#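 Purified B. subtilis ClpP, 10 microg/mL final in Tris/HCl pH8 with KCl, BSA, glycerol and Tween-20, cleaved an Abz/nitrotyrosine-quenched decapeptide. Fluorescence (ex 320, em 430) was read at 0 and 20 min at room temperature. Delta was normalized to 5.8 microM ADEP and DMSO/no-enzyme controls.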
# Sfp inh = qHTS Assay for Inhibitors of Bacillus subtilis Sfp phosphopantetheinyl transferase (PPTase) | 4'-phosphopantetheinyl transferase ffp (Bacillus subtilis), Q9F4F7 | Biochemical Sfp PPTase activity, qHTS | Potency, µM, hits mostly inhibitors | 3.5% of 310,000 active;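 also: the enzyme is Sfp with the accession as filed and its product quenches rhodamine fluorescence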
#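 Buffer: 50 mM Hepes-Na pH 7.6, 10 mM MgCl2, 0.01% Nonidet P-40, 0.01% BSA. Enzyme 15 nM, pre-exposed to compound 15 min; substrates then added and fluorescence change tracked over 30 min.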
# uPA surface inh = qHTS for Inhibitors of Cell Surface uPA Generation; cell surface uPA generation assay, qHTS; Potency, µM (highest dose often 38.3 µM), hits mostly inhibitors; 0.31% of 330,000 active; AID 540303, 2011; active = well fitted inhibition curve with a large enough effect; inconclusive = small, poorly fitted or top-dose-only effect; inactive = no such curve, though single readings can be large or run the other way; tested in mouse RAW 264.7 cells; also: nearly all actives have a fitted effect of over 55% in size
# A number is an active result; . = inactive; ? = inconclusive; / = not tested or not shown; ! = a repeat was not active. Rows were chosen to be rich in hits. Some 4.2% of all compounds tested hit in one or more screens of this group. Unless noted, calls follow the shape of the dose curve; as a rule, active = well fitted curve in the direction sought with a large enough effect; inconclusive = small, poorly fitted or top-dose-only effect, or another doubt; inactive = no such curve, though single readings can be large; an effect the other way counts as inactive or inconclusive.
SMILES,TCR act,ClpP mod,Sfp inh,uPA surface inh
O=C(NCCc1ccc(O)cc1)c1[nH]c(C(F)(F)F)nc1-c1ccccc1,/,.,/,/
Cc1cc(C)nc(NS(=O)(=O)c2ccc(NC(=O)CCC(=O)O)cc2)n1,.,.,/,.
CCCCNC(=O)C1(C)CCCCN1C(=O)c1cc2ccccc2s1 (centres undefined),/,.,/,/
Cc1ccc(SCc2nc3ccccc3n2CC(=O)Nc2ccccc2)cc1,.,.,50µM,/
O=C(Cc1ccc(N2CCNC2=O)cc1)N1CCCC(Nc2ccc(F)c(F)c2)C1 (centres undefined),.,.,.,.
C(=C\c1c[nH]c2ccccc12)/c1nccc2ccccc12,/,.,/,/
CC1(c2ccncc2)Nc2ccccc2-c2nc3ccccc3n21 (centres undefined),.,28.2µM,.,.
CC1=CC2(O)OCCN(CCO)C2=CC1=O (centres undefined),.,.,56µM,.
CC(=O)c1ccc(NC(=O)CNCC(c2ccccc2)N(C)C)cc1 (centres undefined),.,.,79.4µM,.
Cc1ccc(OCCn2c(=S)[nH]c3c(N)ncnc32)cc1,.,.,.,.
O=C(CSc1nc2ccccc2[nH]1)NCc1ccco1,.,.,.,.
CCOc1ccc(NC(=O)Nc2nnc(CC)s2)cc1,.,28µM,.,.
CCn1cc(C(=O)O)c(=O)c2cc(F)c(N3CCN(S(=O)(=O)c4ccc(NC(=O)OC)cc4)CC3)cc21,.,17.8µM,.,.
Fc1ccc(-n2cc(CNCCc3ccncc3)c(-c3ccccc3Cl)n2)cc1,.,.,.,.
COc1cc(S(=O)(=O)N2CC(=O)Nc3ccccc32)ccc1NC(C)=O,.,.,.,.
CCCNc1nc(-c2ccccc2)c(C(=O)OCC)cc1C#N,.,28.2µM,.,.
Cc1ccc(CCNC(=O)c2sc3nc4n(c(=O)c3c2C)CCCC4)cc1,/,.,/,/
CCOc1ccc(C2C(=O)N(C3CCCCC3)CC(=O)N2C2CCCC2)cc1OC (centres undefined),/,.,/,/
Cc1ccc(CNC(=O)CCN2C(=O)COc3ccc(C)cc32)cc1,/,.,/,/
CCOc1cc(C(=O)Nc2cc3c(cc2N2CCCC2)n(C)c(=O)c(=O)n3C)cc(OCC)c1OCC,/,.,/,/
C[N+](C)(CCOc1ccccc1)Cc1ccccc1 (tested in a mixture with another compound),.,.,.,.
O=C(/C=C/c1ccco1)Nc1nc(-c2ccccc2)cs1,.,.,.,.
Cc1cc2[nH]c3ccccc3c2c(C)n1,.,28.2µM,.,.
O=C(CCC(=O)c1ccc(Oc2ccccc2)cc1)Nc1ccc(C(=O)O)cc1,/,.,.,.
CC(C)Oc1ccc(CNC(=O)c2ccc3nc(Cc4ccccc4)oc3c2)cc1,/,.,/,/
SMILES,TCR act,ClpP mod,Sfp inh,uPA surface inh
Nc1cc(=O)[nH]c2c1CCC2,/,.,/,/
CCOc1ccc(/C=C2/SC(=S)N(C(C(=O)O)c3ccccc3)C2=O)cc1OCC (centres undefined),.,/,56µM,.
O=S1(=O)CCC(NC(=S)NC2CCS(=O)(=O)C2)C1 (centres undefined),.,.,.,.
CC(=O)c1cc(O)c2ccccc2c1O,.,.,45µM,.
CSCC[C@H](NC(=O)[C@@H]1CCCN1C(=O)[C@H](CCCN=C(N)N)NC(=O)[C@H](CC(C)C)NC(=O)[C@@H]1CCCN1C(=O)[C@@H](NC(=O)[C@@H](N)CCC(N)=O)C(C)C)C(=O)N[C@H](C(=O)N[C@@H](Cc1ccc(O)cc1)C(=O)N[C@@H](CCCCN)C(=O)O)[C@@H](C)O,/,/,.,/
CCOc1ccc2ncc3c(-c4cccc(OC)c4)nn(-c4ccccc4)c3c2c1,/,10µM,/,/
N#Cc1nc(-c2ccc(COc3ccccc3)o2)oc1NCc1ccccc1,/,20µM,/,/
CCN(C(=O)COc1ccc(C)nc1[N+](=O)[O-])C1CCS(=O)(=O)C1 (centres undefined),.,10µM,.,.
COc1ccc2oc(C(=O)OCC(=O)NC(C)c3ccccc3)c(C)c2c1 (centres undefined),.,.,.,.
COc1cc(-c2nnc(SCC(=O)c3cc(C)n(CC4CCCO4)c3C)o2)cc(OC)c1OC (centres undefined),/,.,89µM,.
O=c1c2ccccc2nc2n1CCCS2,.,.,.,.
Cc1ccc(S(=O)(=O)N2CCCCC2)cc1,.,.,.,.
O=C1Nc2ccccc2N=C(c2ccccc2)C1Br (centres undefined),.,/,45µM,.
Cn1nnnc1Sc1ncnc2scc(-c3ccc(Cl)cc3)c12,.,/,/,?
CCCCn1c(N)c(N(CCOC)C(=O)CCCc2nc3ccccc3s2)c(=O)[nH]c1=O,.,35µM,/,.
Oc1ccc(O)c2c1C1c3ccccc3C2c2ccccc21,/,/,50µM,/
CC(=O)N1N=C(c2ccccc2)CC1c1ccccc1[N+](=O)[O-] (centres undefined),.,.,.,.
COC(=O)c1ccc(NC(=O)c2ccc(C)cc2)o1,.,.,.,.
CCOC(=O)C1=C(C)OC(=CC=Cc2ccccc2)C1=O,/,.,/,/
COc1ccc(/C=N/NC(=S)Nc2ccccc2)cc1COc1ccc(F)cc1F,.,35µM,.,.
